Assay outcomes deposited in PubChem by National Center for Advancing Translational Sciences (NCATS).
JMJD2A Tudor inh: qHTS Assay for Inhibitors of JMJD2A-Tudor Domain; AID 504339, 2011; Potency, µM (doses to about 114 µM), for the others: at the highest dose activity change, negative = inhibition, usual class: inhibitors; Lysine-specific demethylase 4A (Homo sapiens), O75164; AlphaScreen JMJD2A-Tudor / H3K4me3 peptide binding; 390,000 tested, 4.4% active; also: % is scaled to controls: 0 for no effect and ±100 for the full control effect; nearly all actives have a fitted effect of over 50% in size
G9a block: qHTS Assay for Inhibitors of Histone Lysine Methyltransferase G9a; Histone-lysine N-methyltransferase EHMT2 (Homo sapiens), Q96KQ7; G9a H3K9 monomethylation, AlphaScreen, 2 h; Potency, µM (series often up to 102 µM), without a hit: at the highest dose activity, negative = inhibition, most hits filed as inhibitors; 350,000 tested, 8.8% active; AID 504332, 2011; also: % is scaled to controls: 0 for no effect and ±100 for the full control effect; nearly all actives have a fitted effect of over 75% in size
Target sequence (Q96KQ7 913-1193 limits assumed): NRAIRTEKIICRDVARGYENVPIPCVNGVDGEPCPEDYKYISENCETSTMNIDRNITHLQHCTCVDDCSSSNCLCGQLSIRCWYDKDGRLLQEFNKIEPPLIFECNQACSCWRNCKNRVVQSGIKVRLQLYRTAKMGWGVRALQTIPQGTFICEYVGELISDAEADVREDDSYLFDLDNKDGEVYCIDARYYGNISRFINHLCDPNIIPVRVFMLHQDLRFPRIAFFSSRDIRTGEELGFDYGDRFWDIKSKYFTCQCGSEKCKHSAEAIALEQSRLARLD
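Readings reflect AlphaScreen signal from monomethyl-H3K9 antibody detection. HMT at 20 nM; substrate b-H3K9 500 nM; cofactor SAM 20 uM; 2 h RT reaction; compounds tested as titrations in qHTS with 15 min preincubation.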
BAZ2B block: qHTS Assay for Inhibitors of BAZ2B. Bromodomain adjacent to zinc finger domain protein 2B (Homo sapiens), Q9UIF8. AlphaScreen BAZ2B-H3K14Ac peptide displacement. Potency, µM (highest dose often 114 µM), inactives show top-dose activity change, negative = inhibition, actives largely listed as inhibitors. 360,000 tested, 4.4% active. AID 504333, 2011; also: % is scaled to controls: 0 for no effect and ±100 for the full control effect; nearly all actives have a fitted effect of over 60% in size
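Compounds, titrated to a top concentration of 110 uM, were incubated 30 min at room temperature with preformed BAZ2B/acetyl-K14 H3 peptide complex (50 nM each). Proximity signal was measured by AlphaScreen after 20 min with beads.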
PLK1 PBD block: qHTS for Inhibitors of PLK1-PDB (polo-like kinase 1 - polo-box domain): Primary Screen. Serine/threonine-protein kinase PLK1 (Homo sapiens), P53350. AID 720504, 2013. 360,000 tested, 2.8% active. Plk1 PBD binding of FITC phosphopeptide, fluorescence polarization. Potency, µM, for the others: max response, negative = inhibition, most hits filed as inhibitors; also: series mostly up to about 57 µM; % is scaled to controls: 0 for no effect and ±100 for the full control effect; nearly all actives have a fitted effect of over 65% in size
HP1b chromo inh: HTS for Inhibitors of HP1-beta Chromodomain Interactions with Methylated Histone Tails; AID 540317, 2011; AlphaScreen HP1-beta / biotin-H3K9me3 peptide binding; Potency, µM (doses to about 114 µM), for the others: top-dose activity change, negative = inhibition, hits mostly inhibitors; Chromobox protein homolog 1 (Homo sapiens), P83916; 390,000 tested, 0.56% active; also: nearly all actives have a fitted effect of over 70% in size
Target sequence (P83916 whole entry, looked up): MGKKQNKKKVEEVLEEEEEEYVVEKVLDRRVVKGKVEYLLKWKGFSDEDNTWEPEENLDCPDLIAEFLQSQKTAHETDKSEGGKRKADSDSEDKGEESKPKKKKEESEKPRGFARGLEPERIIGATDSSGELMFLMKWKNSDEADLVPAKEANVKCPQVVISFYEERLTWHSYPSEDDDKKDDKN
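Compound inhibition of the preformed complex between 50 nM HP1-beta and 50 nM biotinylated H3K9me3 peptide was read by AlphaScreen. Buffer was PBS pH 7.4 with 0.01% Tween-20. Incubations ran 30 min at room temperature, with 10 ug/mL donor/acceptor beads.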
Sfp inh: qHTS Assay for Inhibitors of Bacillus subtilis Sfp phosphopantetheinyl transferase (PPTase) | Potency, µM, without a hit: largest response in the series, negative = inhibition, actives largely listed as inhibitors | 4'-phosphopantetheinyl transferase ffp (Bacillus subtilis), Q9F4F7 | 310,000 tested, 3.5% active | Biochemical Sfp PPTase activity, qHTS;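 also: the enzyme is Sfp with the accession as filed and its product quenches rhodamine fluorescence; 0% = enzyme reaction without inhibitor and -100% = no enzyme wells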
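Sfp 15 nM + cpd, 15 min RT; start w/ rhodamine-CoA 5 uM, BHQ-2-YbbR 12.5 uM (final); 50 mM Hepes pH 7.6, 10 mM MgCl2, 0.01% NP-40, 0.01% BSA; read 525/598 nm at 0 and 30 min.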
* = called active by the depositor; [ ] = dose if it differs, or a comment. This is a sample that favours compounds with a hit; in the whole collection about 12% have one here. Calls follow the shape of the dose curve; as a rule, active = well fitted curve in the direction sought with a large enough effect; inconclusive = small, poorly fitted or top-dose-only effect, or another doubt; inactive = no such curve, though single readings can be large; an effect the other way counts as inactive or inconclusive. Potency is read from the fitted curve at half-maximal effect.

For Fc1ccccc1CSc1nc2ncccc2[nH]1 the results were JMJD2A Tudor inh -8.6%, G9a block inconclusive, BAZ2B block 11.8%, PLK1 PBD block 18.9µM*, HP1b chromo inh -22.4% and Sfp inh inconclusive.
`COc1ccc(COc2ccsc2C(=O)Nc2ccc(Cl)c(Cl)c2)cc1` gave JMJD2A Tudor inh -28.2%, G9a block -6.9%, BAZ2B block -4.7%, PLK1 PBD block -4.9%, HP1b chromo inh 17.6% and Sfp inh 56.2µM*.
Screening CCCNC(=O)C(Cc1ccccc1)NC(=O)c1ccc(C(F)(F)F)cc1 (centres undefined) returned JMJD2A Tudor inh -5.0%, G9a block -9.2%[2.33 µM], BAZ2B block 6.0%, PLK1 PBD block -8.6% and HP1b chromo inh 53.6%.
For CCOC(=O)Cc1csc(NC(=O)Cc2ccc(Br)cc2)n1 the results were JMJD2A Tudor inh -12.2%, G9a block 56.2µM*, BAZ2B block -10.9%, PLK1 PBD block -12.0%, HP1b chromo inh -4.4% and Sfp inh 1.4%.
Screening Cc1cc(Cl)c2c(c1)[C@]1(C(=O)N2)[C@@H]2C(=O)N(Cc3ccccc3)C(=O)[C@@H]2[C@@H]2CCCN21 returned JMJD2A Tudor inh -31.3%[57.1 µM], G9a block 44.7µM*, BAZ2B block inconclusive, PLK1 PBD block -15.9%, HP1b chromo inh 17.6% and Sfp inh -13.6%.
Screening CCN(CC)C(=O)c1sc2c(c1C)c(=O)n(-c1ccc(Cl)c(Cl)c1)c(=O)n2Cc1ccccc1C#N returned JMJD2A Tudor inh -22.7%, G9a block 21.7%[59 µM], BAZ2B block -1.7% and HP1b chromo inh 22.7%.
For CCCc1cc(C(=O)NNC(=S)Nc2cccc(C)c2)cs1 the results were JMJD2A Tudor inh -24.6%, G9a block 8.91µM*, BAZ2B block -23.7%, PLK1 PBD block -16.5%, HP1b chromo inh inconclusive and Sfp inh 9.1%.
`OCCNCCCCOc1ccc(F)cc1` gave JMJD2A Tudor inh -13.8%, G9a block 9.2%[59 µM], BAZ2B block 3.3%, PLK1 PBD block -4.8%, HP1b chromo inh 13.5% and Sfp inh 2.5%.
NS(=O)(=O)c1ccc(Nc2ccccc2)c([N+](=O)[O-])c1 was read as JMJD2A Tudor inh -26.4%, G9a block inconclusive, BAZ2B block inconclusive, PLK1 PBD block -2.5%, HP1b chromo inh 1.4% and Sfp inh 26.6%.
For CCn1c2c(c(=O)n3ncc(C(=O)Nc4ccc(C(=O)OC)cc4)c13)CN(Cc1ccc(OC)cc1)CC2 the results were JMJD2A Tudor inh inconclusive, G9a block 28.2µM*, BAZ2B block -24.0% and HP1b chromo inh 15.6%[57 µM].
COCC(C)n1c(C)cc(C(=O)CSc2ccc(NC(C)=O)cc2)c1C (centres undefined) was read as JMJD2A Tudor inh 2.7%, G9a block 2.5%[12.7 µM], BAZ2B block -30.0%, PLK1 PBD block inconclusive, HP1b chromo inh inconclusive and Sfp inh -3.0%.
`CC(=O)c1ccc(NS(=O)(=O)c2ccc3ccccc3c2)cc1` gave JMJD2A Tudor inh -16.3%, G9a block 5.4%[59 µM], BAZ2B block -6.3%, PLK1 PBD block -6.9%, HP1b chromo inh -6.2% and Sfp inh 26.7%.
`Cc1cccc(NC(=O)c2sc(-n3nc(C)c(CCC(C)C)c3C)nc2C)c1C` gave JMJD2A Tudor inh 12.3%, G9a block -2.0%[59 µM], BAZ2B block -2.9% and HP1b chromo inh 55.9%.
For CC(=O)OCCN(C)c1cc(SC(C)C)c2nonc2c1[N+](=O)[O-] the results were JMJD2A Tudor inh inconclusive, G9a block 50.1µM*, BAZ2B block inconclusive, PLK1 PBD block inconclusive, HP1b chromo inh -0.8% and Sfp inh -27.2%.
NCCC[C@@H](CC(=O)N[C@@H]1CCCC[C@H]1C(=O)N[C@H](CC(=O)N[C@@H](CCC(=O)O)CC(=O)O)Cc1ccccc1)NC(=O)C[C@H](Cc1ccccc1)NC(=O)[C@@H]1CCCC[C@H]1N was read as Sfp inh 15.1%.
COC(=O)CN1C(=O)N(c2ccccc2)C(N(O)C(=O)Nc2ccccc2)C1(C)C (centres undefined) was read as JMJD2A Tudor inh inconclusive, G9a block 39.8µM*, BAZ2B block -39.0%, PLK1 PBD block -7.4%, HP1b chromo inh 18.2% and Sfp inh -4.2%.
For COCC(C)n1c(SCC(=O)c2cc(C)n(C)c2C)nc2ccccc2c1=O (centres undefined) the results were JMJD2A Tudor inh inconclusive, G9a block 39.8µM*, BAZ2B block 50.1µM*, PLK1 PBD block 2.0%, HP1b chromo inh -28.3% and Sfp inh -18.7%.
For O=C(O)c1ccccc1-c1ccccc1C(=O)Nc1cccc(-c2nc3ccccc3o2)c1 the results were JMJD2A Tudor inh -16.8%, G9a block -38.0%, BAZ2B block -12.6%, PLK1 PBD block 67µM*, HP1b chromo inh 46.1% and Sfp inh 16.5%.
CN(C)Cc1ccccc1-c1cc(NCc2cccs2)ncn1 was read as G9a block 16.0%[0.501 µM] and Sfp inh 5.4%.
Cc1ccccc1OCc1n[nH]c(=S)n1-c1ccccc1 was read as JMJD2A Tudor inh -33.8%, G9a block 10µM*, BAZ2B block -31.3%, PLK1 PBD block -11.6%, HP1b chromo inh 16.2% and Sfp inh 6.1%.
`S=C(NN=C(C1CC1)C1CC1)Nc1ccccc1` gave JMJD2A Tudor inh 50.1µM*, G9a block 5.62µM*, BAZ2B block -6.1%, PLK1 PBD block inconclusive, HP1b chromo inh -10.3% and Sfp inh 20µM*.
`CN(C)/C=C1\C(=O)Oc2ccccc2C1=O` gave JMJD2A Tudor inh -17.6%, PLK1 PBD block -14.2% and HP1b chromo inh 26.5%.
Cc1[nH]c2ccccc2c1C(=O)C(=O)N1CCN(c2cccc(Cl)c2)CC1 was read as JMJD2A Tudor inh inconclusive, G9a block inconclusive, BAZ2B block -36.8%, PLK1 PBD block -3.0%, HP1b chromo inh 1.2%[57 µM] and Sfp inh 14.9%.
`COc1cc(NC(=O)CSc2nccn2C)cc(OC)c1OC` gave JMJD2A Tudor inh -2.2%, G9a block 2.7%[59 µM], BAZ2B block -28.7% and HP1b chromo inh 36.2%.
For COc1ccc(-c2ccc(CCC(=O)O)n2-c2ccccc2OC)cc1 the results were JMJD2A Tudor inh -12.9%, G9a block inconclusive, BAZ2B block inconclusive, PLK1 PBD block 0.4%, HP1b chromo inh 18.2% and Sfp inh -11.5%.
